# From PubChem BioAssay (NCI)
# Compounds without any hit were thinned out: in the full panel of roughly 83,000, 20% have a hit.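 Negative percent growth values reflect cell death: -40 means 40% of the cells present at the start died, and -100 means all died.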 Activity calls are given as the source filed them. The calls were made as follows: active = growth percent below 10; inactive = the rest.
# What was measured:
# Test in all cases: NCI-60 one-dose screen, 48 h (100 = growth as untreated, 0 = no growth, -100 = all killed)
# Details in all cases: 10 µM unless noted
# [1] = system: NCI-H23 lung
# [2] = system: NCI-H226 lung
# [3] = system: NCI-H322M lung
# [4] = system: HOP-62 NSCLC
# [5] = system: HOP-92 NSCLC
# [6] = system: NCI-H522 lung
# [7] = system: 786-0 renal
# [8] = system: COLO 205 colon
# [9] = system: DU-145 prostate
# [10] = system: K-562 leukemia
# [11] = system: MALME-3M melanoma
# [12] = system: MDA-MB-231 breast
# [13] = system: RXF 393 renal
# [14] = system: SF-268 CNS
# [15] = system: SF-295 CNS
# [16] = system: SF-539 CNS
# [17] = system: UACC-257 melanoma
# [18] = system: M14 melanoma
# [19] = system: A549/ATCC NSCLC
# [20] = system: NCI-H460 lung
SMILES,growth [1],growth [2],growth [3],growth [4],growth [5],growth [6],growth [7],growth [8],growth [9],growth [10],growth [11],growth [12],growth [13],growth [14],growth [15],growth [16],growth [17],growth [18],growth [19],growth [20]
Nc1nnc(C(=O)c2cnc3n(c2=O)CCCCC3)s1,96.7% (inactive),92.4% (inactive),103% (inactive),101% (inactive),98.4% (inactive),98% (inactive),101% (inactive),118% (inactive),103% (inactive),92.3% (inactive),101% (inactive),90.4% (inactive),104% (inactive),96.6% (inactive),101% (inactive),94.3% (inactive),101% (inactive),96.7% (inactive),,
COc1ccc(/C=C2\COc3ccc(-c4ccccc4)cc3C2=O)cc1O,50.5% (inactive),96.2% (inactive),66.7% (inactive),-41.9% (active),-1.71% (active),17.8% (inactive),-21.8% (active),63.9% (inactive),-2.34% (active),2.96% (active),74.7% (inactive),41.6% (inactive),,13.3% (inactive),24.2% (inactive),-0.576% (active),48.3% (inactive),22.9% (inactive),62% (inactive),
O=C(N=Nc1c(O)[nH]c2ccc(F)cc12)c1cc2ccccc2[nH]1,97.4% (inactive),,94.4% (inactive),94.5% (inactive),96.4% (inactive),77.8% (inactive),97.3% (inactive),117% (inactive),95.9% (inactive),91.7% (inactive),99.8% (inactive),95.1% (inactive),104% (inactive),88.3% (inactive),100% (inactive),99.8% (inactive),106% (inactive),94.9% (inactive),91.3% (inactive),100% (inactive)
COc1ccc(C(=O)c2cc3c(N)c(C(=O)Nc4ccc(Br)cc4)sc3nc2C)cc1,82.7% (inactive),38.5% (inactive),78.9% (inactive),21.2% (inactive),66.1% (inactive),39.6% (inactive),58.2% (inactive),85.9% (inactive),79.5% (inactive),71.5% (inactive),54.3% (inactive),66% (inactive),,50.2% (inactive),86.6% (inactive),66.2% (inactive),79.8% (inactive),74.1% (inactive),79.5% (inactive),
CC1=CC2(C)/C=C(C)/C=C\CC(O)/C=C3/C=CC(=C4C(=O)OC2(CC1C)C4=O)OC3 (centres undefined),-97.5% (active),59.4% (inactive),98.8% (inactive),90.9% (inactive),-75.7% (active),-50.5% (active),-92.1% (active),-80.5% (active),-85.4% (active),2.75% (active),-96.3% (active),24.2% (inactive),,-22.4% (active),41.4% (inactive),-82.1% (active),-57% (active),-77.1% (active),,
CC1(c2ccccc2)NC(=O)N(CC(=O)Nc2cccc(I)c2)C1=O (centres undefined),95.3% (inactive),72.2% (inactive),83.8% (inactive),76.7% (inactive),60.1% (inactive),67.5% (inactive),95.3% (inactive),106% (inactive),106% (inactive),91.7% (inactive),75.3% (inactive),75% (inactive),,89.7% (inactive),94% (inactive),89.9% (inactive),84.9% (inactive),102% (inactive),,
CC[C@H](C)[C@@H]1NC(=O)[C@H](Cc2ccc(O)cc2)N(C)C(=O)[C@H](Cc2ccccc2)NC(=O)CN(C)C(=O)[C@@H]2CCCN2C(=O)[C@@H](Cc2ccccc2)N(C)C(=O)[C@H](CC(C)C)NC1=O,-15.1% (active),-8.47% (active),-20.2% (active),0.573% (active),-3.08% (active),0.571% (active),10.6% (inactive),-25.1% (active),0.387% (active),6.28% (active),-25.5% (active),-12.6% (active),,-5.16% (active),-23.5% (active),-24.8% (active),-0.97% (active),-69.4% (active),2.11% (active),
COc1ccc(NS(=O)(=O)c2ccc(C)cc2)c([N+](=O)[O-])c1,96.6% (inactive),90.8% (inactive),94% (inactive),97.3% (inactive),83.5% (inactive),87.9% (inactive),107% (inactive),112% (inactive),111% (inactive),93.2% (inactive),96.2% (inactive),96% (inactive),,101% (inactive),110% (inactive),110% (inactive),98.7% (inactive),109% (inactive),99.7% (inactive),
Cc1ccc(-c2c(Br)c(OC(=O)CO[C@@H]3C[C@H](C)CC[C@H]3C(C)C)c(-c3ccc(C)cc3C)c(Br)c2OC(=O)CO[C@H]2C[C@@H](C)CC[C@@H]2C(C)C)c(C)c1,98.6% (inactive),56.2% (inactive),103% (inactive),94.5% (inactive),93.6% (inactive),79.4% (inactive),96.8% (inactive),,106% (inactive),110% (inactive),106% (inactive),96.1% (inactive),,100% (inactive),96.2% (inactive),101% (inactive),98.8% (inactive),91.5% (inactive),88.9% (inactive),
CCCCc1ccc(Nc2nnc(SCC(=O)NC(=O)NCC)s2)cc1,97.3% (inactive),95.7% (inactive),81.5% (inactive),96% (inactive),61.4% (inactive),87.7% (inactive),95.9% (inactive),202% (inactive),104% (inactive),91.6% (inactive),97.2% (inactive),88.1% (inactive),,92.4% (inactive),110% (inactive),96.4% (inactive),113% (inactive),107% (inactive),109% (inactive),
COc1ccccc1/C=N/NC1=NC2C(N1)N(C)C(=O)N2C (centres undefined),100% (inactive),90.4% (inactive),95.5% (inactive),92% (inactive),93.5% (inactive),103% (inactive),102% (inactive),101% (inactive),112% (inactive),99.5% (inactive),93.6% (inactive),99.8% (inactive),,101% (inactive),104% (inactive),97.6% (inactive),98.3% (inactive),99.7% (inactive),102% (inactive),
CC1(C)CN(c2cnc(C(=O)Nc3cc(F)cc4cccnc34)cn2)CCN1,88.8% (inactive),92.7% (inactive),85.4% (inactive),91.8% (inactive),64.6% (inactive),41% (inactive),78.9% (inactive),19.7% (inactive),101% (inactive),36.3% (inactive),47.5% (inactive),58% (inactive),,74.6% (inactive),97.8% (inactive),83.7% (inactive),93.5% (inactive),70.8% (inactive),92.5% (inactive),
O=C1NC(=S)NC(=O)C1=Cc1cn(Cc2ccccn2)c2ccccc12,77.9% (inactive),86.7% (inactive),95.5% (inactive),53.6% (inactive),66.9% (inactive),76.6% (inactive),43.9% (inactive),58.4% (inactive),76.8% (inactive),26.4% (inactive),85.1% (inactive),53.3% (inactive),,59.6% (inactive),73.6% (inactive),60.7% (inactive),87.8% (inactive),-61.2% (active),66.2% (inactive),
O=C1c2ccccc2C(=O)c2c(NCCN=Cc3ccccc3O)cccc21,66.6% (inactive),56.3% (inactive),68.3% (inactive),21.7% (inactive),32% (inactive),58.2% (inactive),-48.4% (active),42.2% (inactive),-26% (active),41.6% (inactive),80.2% (inactive),66.3% (inactive),,51.2% (inactive),2.48% (active),62% (inactive),-14.3% (active),35.6% (inactive),49% (inactive),
COc1ccc(Nc2nc(N)nc3c2CCc2occc2-3)cc1,92.4% (inactive),97.1% (inactive),95.3% (inactive),98.4% (inactive),99.6% (inactive),76.9% (inactive),95.5% (inactive),116% (inactive),102% (inactive),92.4% (inactive),110% (inactive),99.5% (inactive),114% (inactive),100% (inactive),86.2% (inactive),96.8% (inactive),108% (inactive),93.6% (inactive),103% (inactive),
